Compound activity (PubChem)
Sampled rows, rich in hits. Any-hit rate of the full collection: about 2.7%.
LDHA inh = qHTS assay for inhibitors of human lactate dehydrogenase; L-lactate dehydrogenase A chain (Homo sapiens), P00338; purified LDHA, NADH/diaphorase-resazurin fluorescence; hits give low values; activity change, % (values are at about 110 or 230 µM); actives 0.15% (n = 480,000); AID 1347041, 2019; in the data active = activity change below about -30%; inconclusive = mostly about -25% to -30%;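 note: plate controls were DMSO wells for no effect and wells without enzyme for full effect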
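Human LDH5 at 2 nM final in Tris HCl pH 7.4 with 0.06 mM NADH and 0.2 mM pyruvate, reacted 5 minutes at room temperature. Remaining NADH coupled via diaphorase/resazurin; resorufin fluorescence read at 0 and 20 minutes, normalized to enzyme-free and DMSO wells.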
Nrf2 ARE act = qHTS of Nrf2 Activators; AREc32 ARE-luciferase reporter (MCF7-derived line), luminescence, 24 h; actives 0.31% (n = 410,000); Potency, µM (titrated, usually from 46.1 µM), inactives show top-dose activation, actives largely listed as activators; note: potency is the fitted concentration of half-maximal effect; % of control where 0% means no effect; nearly all actives have a fitted effect of over 65% in size
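AREc32 cells carrying an ARE-driven firefly luciferase reporter were seeded at 1000 cells/well in OPTI-MEM with 5% FBS, then exposed to compound for 24 hr at 37 deg C. Luminescence was read with Steady-Glo after 30 min at RT.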
mIDH1 inhibitor = qHTS for Inhibitors of mutant isocitrate dehydrogenase 1 (IDH1): qHTS | IDH1-R132H enzyme, NADPH consumption, diaphorase/resazurin fluorescence | Potency, µM (highest dose often 76.6 µM), for the others: top-dose activity change, negative = inhibition, hits mostly inhibitors | actives 0.093% (n = 390,000) | AID 602179, 2012; note: potency is the fitted concentration of half-maximal effect; % is set by controls: 0 for no effect and ±100 for the full control effect; nearly all actives have a fitted effect of over 65% in size
Target sequence (O75874 whole entry R132H, stated change not applied): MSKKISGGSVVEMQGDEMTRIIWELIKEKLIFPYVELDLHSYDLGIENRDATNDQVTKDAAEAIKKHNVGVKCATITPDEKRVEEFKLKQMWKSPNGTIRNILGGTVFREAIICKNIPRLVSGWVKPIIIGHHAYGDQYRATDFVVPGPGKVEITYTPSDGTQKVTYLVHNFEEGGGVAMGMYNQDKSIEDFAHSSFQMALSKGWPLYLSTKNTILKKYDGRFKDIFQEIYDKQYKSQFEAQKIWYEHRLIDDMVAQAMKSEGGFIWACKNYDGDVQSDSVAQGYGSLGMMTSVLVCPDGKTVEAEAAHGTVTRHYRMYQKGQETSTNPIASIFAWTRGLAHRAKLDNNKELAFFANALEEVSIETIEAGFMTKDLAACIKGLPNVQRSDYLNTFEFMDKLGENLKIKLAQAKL
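IDH1-R132H (0.5 ug/mL dispensed) in pH 7.5 Tris buffer was preincubated 30 min with compound, then given a substrate mix of 0.016 mM NADPH and 2 mM alpha-KG for 80 min at room temperature; remaining NADPH was read by diaphorase/resazurin fluorescence.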
12-LOX inh = Primary qHTS assay for inhibitors of human arachidonate 12S-lipoxygenase (ALOX12): Round 2; Polyunsaturated fatty acid lipoxygenase ALOX12 (Homo sapiens), P18054; purified 12hLO, xylenol orange hydroperoxide absorbance; Potency, µM (doses to about 108 µM), without a hit: top-dose activity change, negative = inhibition, actives largely listed as inhibitors; actives 1.1% (n = 580,000); note: potency is the fitted concentration of half-maximal effect; % is set by controls: 0 for no effect and ±100 for the full control effect
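Purified human 12hLO (150 nM final) in 25 mM Hepes, 0.01% Triton X-100, pH 7.0 was preincubated 15 min at room temperature with compound. Then 40 uM arachidonic acid was added, 30 min. Hydroperoxide was read by Fe-XO absorbance ratio 573/405 nm.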
A549 tox = Nrf2 qHTS screen for inhibitors: counterscreen for cytotoxicity; A549 ARE-Fluc cells, CellTiter-Fluor viability, 18-24 h; Potency, µM (doses to about 46 µM), for the others: at the top dose activity change, negative = cytotoxicity, actives largely listed as inhibitors; actives 0.16% (n = 390,000); AID 504648, 2011; note: potency is the fitted concentration of half-maximal effect; % is set by controls: 0 for no effect and ±100 for the full control effect
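A549 ARE-Fluc cells in 5% FBS OPTI-MEM, 5000 cells/well, rested 2 h then exposed to compounds in concentration-response for 18-24 h at 37 °C. Viability by CellTiter-Fluor fluorescence (Ex 405/Em 525) after 30 min; luciferase luminescence (BugLite, 15 min, RT) read afterwards.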
Nrf2 inh = Nrf2 qHTS screen for inhibitors; A549 ARE-Fluc reporter, luciferase luminescence, 18-24 h; Potency, µM (highest dose often 46 µM), without a hit: top-dose activity change, negative = inhibition, most hits filed as inhibitors; actives 2.1% (n = 360,000); note: potency is the fitted concentration of half-maximal effect; % is set by controls: 0 for no effect and ±100 for the full control effect; nearly all actives have a fitted effect of over 60% in size
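A549 ARE_Fluc cells, 5000/well, 5% FBS OPTI-MEM; compounds in dose-response, 18-24 h at 37 °C/5% CO2; CellTiter-Fluor viability read (Ex 405/Em 525), then BugLite luciferase luminescence = Nrf2 activity.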
An asterisk follows results filed as active; ? = inconclusive; nt = no result shown; [ ] = another dose, or the depositor's remark. Unless noted, calls come from the whole dose curve; as a rule, active = well fitted curve in the direction sought with a large enough effect; inconclusive = small, poorly fitted or top-dose-only effect, or another doubt; inactive = no such curve, though single readings can be large; an effect the other way counts as inactive or inconclusive.

SMILES	LDHA inh	Nrf2 ARE act	mIDH1 inhibitor	12-LOX inh	A549 tox	Nrf2 inh
O=C(Cn1[nH]c(=O)c2ccccc2c1=O)NCCN1C(=O)S/C(=C\c2ccccc2)C1=O	-2.6	12.6µM*	-8.8%	-14.0%	-10.2%	?
CCOC(=O)Cn1c(=O)c2c3c(sc2n(CCN(C)C)c1=O)CC(C)CC3 (centres undefined)	-0.8	nt	nt	10.4%	nt	nt
CCCOC(=O)C(C)n1nnc2sc(-c3ccccc3)cc2c1=O (centres undefined)	0.2	13.2%	nt	-17.7%	-1.5%	20.6µM*
CCOC(=O)N1CCC(NC(=O)c2cc3cc(F)ccc3[nH]2)CC1	3.2	nt	nt	-7.5%	nt	nt
CC(=O)Nc1ccc(N=C(C2=C(O)c3ccccc3C2=O)c2ccccc2)cc1	2.6	10.0%	4.0%	-8.7%	20.6µM*	20.6µM*
COc1ccccc1C(=O)Nc1nc2ccccc2s1	1.0	-6.1%	17.7%	-3.1%	3.1%	6.51µM*
Cc1cc(/C=C(/C#N)c2ccccn2)c(C)n1C1CC1	-24.6	nt	nt	11.2µM*	nt	nt
Cc1nc(N2CCN(C(=O)c3cccs3)CC2)c2c3c(sc2n1)CCCC3	-6.7	0.2%	?	?	?	18.4µM*
COc1c(C)oc2cc(O)ccc2c1=O	-1.8	-0.3%	7.7%	4.3%	10.5%	-10.3%
Oc1ccc(/C=N/NC(=S)NCc2ccco2)cc1	-2.8	2.1%	1.6%	-19.2%	0.5%	-25.1%
CC(=O)COC(=O)C1CCN(S(=O)(=O)c2cc([N+](=O)[O-])ccc2Cl)CC1	2.2	14.1µM*	-3.8%	0.0%	2.9%	3.7%
COc1ccc2cc(/C=C(/C#N)c3nc4ccccc4[nH]3)ccc2c1	1.4	nt	nt	?	nt	nt
COc1cc2c(cc1OC)C(C)N(C(=O)c1cc(Cl)cc(Cl)c1)CC2 (centres undefined)	-1.9	nt	nt	?	nt	nt
CC(C)(C)c1cc(N)c(O)c(Cl)c1	-2.4	nt	nt	17.8µM*	nt	nt
CSc1ncccc1C(=O)Nc1nc2ccc(Oc3ccccc3)cc2s1	1.4	8.4%	0.1%	-5.7%	-6.8%	10.3µM*
O=S(=O)(c1ccccc1Cl)N1CCCC1c1nc(-c2ccccc2Cl)no1 (centres undefined)	6.8	-0.1%	6.2%	-44.8%	-16.1%	16.4µM*
Cc1cc(N2CCOCC2)n2nc(C)c(-c3ccccc3Cl)c2n1	0.1	0.4%	10.9%	0.0%	?	16.4µM*
Cc1ccc(NC(=O)C2CCN(S(=O)(=O)c3cc([N+](=O)[O-])ccc3Cl)CC2)nc1	8.1	?	-4.3%	0.0%	-16.8%	20.6µM*
CC(C)(C)OC(=O)N1CCC(C(=O)Nc2cccc(C(=O)NCCCc3ccccc3)c2)CC1	2.4	4.9%	-8.0%	-0.8%	-6.3%	23.1µM*
CN(C)c1ccc(CN2CCC3(CC2)COc2ccccc2C(=O)N3)cc1	nt	nt	nt	39.8µM*	nt	nt
c1ccc2nc(-c3nnc4sc(-c5ccncc5)nn34)ccc2c1	6.2	nt	nt	28.0%	nt	nt
O=C1NN(c2ccccc2)C(=O)C1=Cc1ccccc1O	-0.1	0.3%	-14.6%	?	nt	nt
O=C(COC(=O)c1cc([N+](=O)[O-])ccc1NCCO)c1ccc(Cl)cc1	-1.8	0.1%	13.2%	-17.0%	0.4%	1.6%
O=C(Nc1ccccc1)C1CCN(c2nc3ccccc3o2)CC1	-0.5	nt	nt	-19.1%	nt	nt
COc1ccc(C(C(=O)O)N2CCN(Cc3csc(C)n3)CC2)c(C)c1 (centres undefined)	nt	nt	nt	22.4µM*	nt	nt
SMILES	LDHA inh	Nrf2 ARE act	mIDH1 inhibitor	12-LOX inh	A549 tox	Nrf2 inh
C[N+](C)(C)CC(=O)c1ccc2c(c1)OCCCO2	-0.8	nt	nt	19.8%	nt	nt
Cn1c(=O)c2cn(S(=O)(=O)c3ccccc3)nc2n(C)c1=O	-1.2	nt	nt	5.4%	nt	nt
Cc1ccc(OCc2ccc(C(=O)NN)o2)c([N+](=O)[O-])c1	-0.1	4.0%	7.8%	15.8%	-1.7%	14.4%
CN(C)c1ccc(C=c2c3cc(O)ccc3n3c2cc(-c2ccccc2)[n+]3C)cc1	31.9	1.8%	?	?	?	18.4µM*
CC(NC(=O)c1ccccc1NC(=O)CSc1nncn1-c1ccccc1F)c1ccccc1 (centres undefined)	3.3	nt	nt	-2.0%	nt	nt
COc1ccc(-c2cc(-c3n[nH]c(=S)n3-c3cc(OC)ccc3OC)[nH]n2)cc1	-7.9	1.9%	3.2%	44.7µM*	-3.5%	-11.8%
CCC(CC)=NNc1cccc([N+](=O)[O-])c1	2.6	-0.7%[9.22 µM]	2.1%	?	-5.0%	-8.8%
Cc1nc(N/N=C/c2cccc(F)c2)cc(N2CCOCC2)n1	-7.6	9.2%	-17.1%	-7.0%	1.3%	-17.8%
COc1cccc(/C=N/NC(=O)NC23CC4CC(CC(C4)C2)C3)c1O	5.9	6.8%	-7.9%	nt	-11.6%	-4.4%
O=C(Nc1nonc1-c1ccc2c(c1)CCCC2)c1cccs1	12.0	nt	nt	-7.7%	nt	nt
O=C1CN=C(Nc2cccc(C(F)(F)F)c2)N1C1CCCC1	0.8	-0.7%	3.5%	-27.0%	-26.6%	14.6µM*
Cn1c(=O)n(C)c2cc(NC(=O)COc3ccc(F)cc3F)ccc21	-2.2	-0.2%[9.22 µM]	0.0%	40.2%	-1.8%	?
O=C(O)c1ccccc1-c1ccc(/C=N/O)o1	9.6	nt	nt	?	nt	nt
COc1ccc(OC)c(C(=O)COC(=O)CCC(=O)c2ccc(Cl)cc2)c1	11.2	nt	nt	?	nt	nt
O=C(O)Cn1ccc2cc(OCCc3cccc(-c4ccc(Cl)cc4)c3)cnc21	nt	nt	nt	44.7µM*	nt	nt
Cc1ccc2oc(/N=C(\N)NC(=O)C(C)(C)C)nc2c1	-5.6	-1.4%	3.7%	198.3%	0.3%	13µM*
COCc1n[nH]c(=S)n1Cc1ccc(Cl)cc1	4.9	nt	nt	15.8µM*	nt	nt
CCCCC(=O)Nc1ccc(C(=O)Nc2ccc(OC)cc2[N+](=O)[O-])cc1	-7.7	-0.6%	0.8%	15.1%	?	20.6µM*
COc1ccc(CN2CCN(Cc3c[nH]c4ccccc34)CC2)cc1OC	-31.5*	7.4%	6.6%	1.12µM*	nt	nt
